Test [1] addresses T1, Ephrin type-B receptor 1 (Homo sapiens) (UniProt P54762).
T1 sequence (whole entry): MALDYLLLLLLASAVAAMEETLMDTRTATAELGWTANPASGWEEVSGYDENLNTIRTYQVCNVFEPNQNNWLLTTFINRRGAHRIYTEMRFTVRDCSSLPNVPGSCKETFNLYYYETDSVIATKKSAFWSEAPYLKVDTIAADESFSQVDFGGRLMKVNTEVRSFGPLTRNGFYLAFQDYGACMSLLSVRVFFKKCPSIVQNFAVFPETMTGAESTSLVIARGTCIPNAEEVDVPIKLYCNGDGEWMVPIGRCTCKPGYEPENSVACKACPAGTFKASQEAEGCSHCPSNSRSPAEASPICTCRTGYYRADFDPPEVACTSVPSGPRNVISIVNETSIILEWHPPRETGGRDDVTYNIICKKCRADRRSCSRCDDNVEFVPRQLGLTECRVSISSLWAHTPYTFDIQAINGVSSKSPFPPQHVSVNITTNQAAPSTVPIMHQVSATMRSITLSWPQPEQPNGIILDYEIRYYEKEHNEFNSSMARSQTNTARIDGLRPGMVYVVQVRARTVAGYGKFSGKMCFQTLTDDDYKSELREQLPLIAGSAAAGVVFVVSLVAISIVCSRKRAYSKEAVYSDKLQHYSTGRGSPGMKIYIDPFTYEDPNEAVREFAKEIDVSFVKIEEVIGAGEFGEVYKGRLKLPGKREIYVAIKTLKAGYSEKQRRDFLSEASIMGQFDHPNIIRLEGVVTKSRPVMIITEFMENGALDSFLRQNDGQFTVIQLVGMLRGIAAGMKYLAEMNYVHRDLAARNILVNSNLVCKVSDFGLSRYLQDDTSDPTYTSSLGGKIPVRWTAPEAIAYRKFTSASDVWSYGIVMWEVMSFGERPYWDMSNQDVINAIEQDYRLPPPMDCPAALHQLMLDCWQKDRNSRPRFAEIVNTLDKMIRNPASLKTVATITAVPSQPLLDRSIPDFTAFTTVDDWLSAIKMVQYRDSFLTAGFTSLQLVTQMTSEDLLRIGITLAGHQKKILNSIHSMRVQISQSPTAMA
Conditions: at 10 µM; call rule not given here.

In test [2] the target is T2, Ephrin type-B receptor 2 (Homo sapiens) (UniProt P29323).
T2 sequence (whole entry): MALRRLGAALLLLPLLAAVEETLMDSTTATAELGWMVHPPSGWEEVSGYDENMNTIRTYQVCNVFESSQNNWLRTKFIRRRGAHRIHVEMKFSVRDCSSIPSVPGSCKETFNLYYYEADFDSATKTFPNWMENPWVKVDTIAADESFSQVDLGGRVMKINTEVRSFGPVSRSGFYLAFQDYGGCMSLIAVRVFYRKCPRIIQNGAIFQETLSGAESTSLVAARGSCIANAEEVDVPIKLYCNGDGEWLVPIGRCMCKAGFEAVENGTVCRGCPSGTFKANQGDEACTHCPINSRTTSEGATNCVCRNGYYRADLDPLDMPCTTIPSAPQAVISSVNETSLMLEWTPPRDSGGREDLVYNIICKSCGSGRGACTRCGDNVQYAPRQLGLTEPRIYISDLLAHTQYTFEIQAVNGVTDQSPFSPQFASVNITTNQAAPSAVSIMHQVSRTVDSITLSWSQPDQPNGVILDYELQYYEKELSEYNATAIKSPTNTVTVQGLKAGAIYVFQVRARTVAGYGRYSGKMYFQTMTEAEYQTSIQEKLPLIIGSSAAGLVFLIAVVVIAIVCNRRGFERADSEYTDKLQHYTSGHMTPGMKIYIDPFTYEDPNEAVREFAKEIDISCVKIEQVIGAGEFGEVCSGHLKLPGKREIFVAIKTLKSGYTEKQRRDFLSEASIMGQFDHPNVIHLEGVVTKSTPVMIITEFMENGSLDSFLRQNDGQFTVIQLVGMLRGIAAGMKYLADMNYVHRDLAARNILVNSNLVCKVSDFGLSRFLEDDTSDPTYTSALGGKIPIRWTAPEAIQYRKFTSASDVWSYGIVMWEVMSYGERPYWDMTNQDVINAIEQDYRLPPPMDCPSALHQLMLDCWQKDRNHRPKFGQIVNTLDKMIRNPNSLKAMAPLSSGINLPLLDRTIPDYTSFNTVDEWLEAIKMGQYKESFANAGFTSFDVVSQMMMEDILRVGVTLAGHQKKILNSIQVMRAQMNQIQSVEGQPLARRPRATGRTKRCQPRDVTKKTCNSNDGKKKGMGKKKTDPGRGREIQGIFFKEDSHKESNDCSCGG
The following applies: at 1 µM.

Test [3] deals with T2, Ephrin type-B receptor 2 (Homo sapiens). Conditions: at 10 µM.
Test [4] has as its target T3, Ephrin type-B receptor 3 (Homo sapiens) (UniProt P54753).
T3 sequence (whole entry): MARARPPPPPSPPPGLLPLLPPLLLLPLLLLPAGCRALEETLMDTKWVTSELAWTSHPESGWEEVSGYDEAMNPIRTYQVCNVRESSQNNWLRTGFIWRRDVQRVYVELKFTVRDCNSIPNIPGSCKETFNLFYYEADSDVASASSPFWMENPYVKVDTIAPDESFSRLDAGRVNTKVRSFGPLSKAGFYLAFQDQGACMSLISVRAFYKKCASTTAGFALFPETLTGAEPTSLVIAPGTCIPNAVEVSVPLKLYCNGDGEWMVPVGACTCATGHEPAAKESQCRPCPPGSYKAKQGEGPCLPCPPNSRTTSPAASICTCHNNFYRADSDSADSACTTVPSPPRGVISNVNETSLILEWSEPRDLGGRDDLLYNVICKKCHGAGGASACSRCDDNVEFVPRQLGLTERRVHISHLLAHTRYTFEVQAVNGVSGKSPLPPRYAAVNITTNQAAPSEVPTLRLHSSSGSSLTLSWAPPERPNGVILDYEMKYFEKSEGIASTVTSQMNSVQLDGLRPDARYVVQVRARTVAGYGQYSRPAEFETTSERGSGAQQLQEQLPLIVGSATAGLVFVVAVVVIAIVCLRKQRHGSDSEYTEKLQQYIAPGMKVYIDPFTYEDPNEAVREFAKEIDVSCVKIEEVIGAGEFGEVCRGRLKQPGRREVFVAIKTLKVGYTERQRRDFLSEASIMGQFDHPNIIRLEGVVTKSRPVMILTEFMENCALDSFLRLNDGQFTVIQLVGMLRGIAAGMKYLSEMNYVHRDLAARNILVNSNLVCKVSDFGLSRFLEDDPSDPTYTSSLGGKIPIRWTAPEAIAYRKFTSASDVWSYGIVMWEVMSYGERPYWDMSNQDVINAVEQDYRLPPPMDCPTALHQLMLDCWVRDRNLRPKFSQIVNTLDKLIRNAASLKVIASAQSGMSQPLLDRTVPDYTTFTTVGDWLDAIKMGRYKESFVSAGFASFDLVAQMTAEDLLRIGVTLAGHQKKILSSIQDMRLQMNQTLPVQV
The following applies: at 1 µM.

In test [5] the target is T3, Ephrin type-B receptor 3 (Homo sapiens). Conditions: at 10 µM.
The target in test [6] is T4, Ephrin type-B receptor 4 (Homo sapiens) (UniProt P54760).
T4 sequence (whole entry): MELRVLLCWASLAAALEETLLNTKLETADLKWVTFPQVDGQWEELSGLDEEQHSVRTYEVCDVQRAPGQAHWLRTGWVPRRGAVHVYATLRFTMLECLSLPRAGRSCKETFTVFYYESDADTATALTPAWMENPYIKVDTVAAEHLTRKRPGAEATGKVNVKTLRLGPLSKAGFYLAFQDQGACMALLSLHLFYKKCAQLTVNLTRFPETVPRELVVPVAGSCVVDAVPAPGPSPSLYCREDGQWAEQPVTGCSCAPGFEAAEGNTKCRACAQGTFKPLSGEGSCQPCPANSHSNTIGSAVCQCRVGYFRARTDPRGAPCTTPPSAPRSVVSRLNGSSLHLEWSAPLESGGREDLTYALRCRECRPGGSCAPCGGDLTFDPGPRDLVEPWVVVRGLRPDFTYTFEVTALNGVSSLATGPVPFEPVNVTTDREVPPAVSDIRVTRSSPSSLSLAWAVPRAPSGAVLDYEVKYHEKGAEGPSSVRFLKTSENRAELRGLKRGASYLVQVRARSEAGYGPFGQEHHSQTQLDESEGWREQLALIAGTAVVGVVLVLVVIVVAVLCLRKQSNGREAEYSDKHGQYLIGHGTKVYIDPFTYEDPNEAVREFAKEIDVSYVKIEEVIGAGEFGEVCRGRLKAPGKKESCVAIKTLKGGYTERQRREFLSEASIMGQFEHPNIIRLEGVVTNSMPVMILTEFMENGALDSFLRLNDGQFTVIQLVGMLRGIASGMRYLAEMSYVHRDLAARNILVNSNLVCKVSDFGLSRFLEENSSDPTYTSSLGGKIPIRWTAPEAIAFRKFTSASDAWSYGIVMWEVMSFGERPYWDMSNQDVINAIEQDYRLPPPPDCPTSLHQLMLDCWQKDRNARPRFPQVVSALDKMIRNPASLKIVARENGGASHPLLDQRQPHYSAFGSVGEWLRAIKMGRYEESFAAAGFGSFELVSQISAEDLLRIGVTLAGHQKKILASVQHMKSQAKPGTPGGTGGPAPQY
Conditions: at 1 µM.

In test [7] the target is T4, Ephrin type-B receptor 4 (Homo sapiens). The following applies: at 10 µM.
Test [8] concerns the target Receptor tyrosine-protein kinase erbB-4 (Homo sapiens) (UniProt Q15303). The following applies: at 1 µM.
Test [9] shares this target. Conditions: at 10 µM.
Test [10] deals with Focal adhesion kinase 1 (Homo sapiens) (UniProt Q05397). The following applies: at 1 µM.

What is called residual activity is the signal under treatment as a percentage of the control signal.

Receptor tyrosine-protein kinase erbB-4 (Homo sapiens), sequence (Q15303 whole entry): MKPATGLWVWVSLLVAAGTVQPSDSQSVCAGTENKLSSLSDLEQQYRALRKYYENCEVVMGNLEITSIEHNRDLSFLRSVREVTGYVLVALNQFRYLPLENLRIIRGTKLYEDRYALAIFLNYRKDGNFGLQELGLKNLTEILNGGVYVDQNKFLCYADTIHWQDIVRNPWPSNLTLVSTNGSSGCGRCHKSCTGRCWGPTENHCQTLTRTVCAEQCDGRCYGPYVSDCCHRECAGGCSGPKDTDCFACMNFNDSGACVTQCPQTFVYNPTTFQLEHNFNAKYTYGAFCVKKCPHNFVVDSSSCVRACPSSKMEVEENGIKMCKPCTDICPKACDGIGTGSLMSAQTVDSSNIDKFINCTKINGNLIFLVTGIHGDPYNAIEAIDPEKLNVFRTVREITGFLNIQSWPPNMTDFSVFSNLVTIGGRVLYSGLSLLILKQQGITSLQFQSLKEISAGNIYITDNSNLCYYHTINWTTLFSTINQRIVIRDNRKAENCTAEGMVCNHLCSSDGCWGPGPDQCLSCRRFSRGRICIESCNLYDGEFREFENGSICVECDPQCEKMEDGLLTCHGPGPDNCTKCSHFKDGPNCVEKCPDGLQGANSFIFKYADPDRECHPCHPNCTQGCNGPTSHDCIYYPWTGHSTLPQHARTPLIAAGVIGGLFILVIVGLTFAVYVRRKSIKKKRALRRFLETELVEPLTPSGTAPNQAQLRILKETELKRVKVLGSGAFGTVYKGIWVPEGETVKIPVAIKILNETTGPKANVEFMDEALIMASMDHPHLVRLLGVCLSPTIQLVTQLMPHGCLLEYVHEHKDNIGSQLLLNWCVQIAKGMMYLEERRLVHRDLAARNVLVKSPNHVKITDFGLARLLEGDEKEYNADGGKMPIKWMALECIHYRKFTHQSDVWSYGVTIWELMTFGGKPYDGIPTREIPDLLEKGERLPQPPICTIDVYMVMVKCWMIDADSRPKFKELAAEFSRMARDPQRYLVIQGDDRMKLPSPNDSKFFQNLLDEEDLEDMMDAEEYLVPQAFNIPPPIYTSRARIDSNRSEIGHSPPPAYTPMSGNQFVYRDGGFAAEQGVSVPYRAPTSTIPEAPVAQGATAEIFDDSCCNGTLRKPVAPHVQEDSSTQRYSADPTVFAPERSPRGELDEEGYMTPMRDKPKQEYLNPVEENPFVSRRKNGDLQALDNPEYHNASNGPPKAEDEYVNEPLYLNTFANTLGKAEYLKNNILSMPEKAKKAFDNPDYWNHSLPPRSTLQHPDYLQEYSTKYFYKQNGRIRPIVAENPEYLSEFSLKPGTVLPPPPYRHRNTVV
Focal adhesion kinase 1 (Homo sapiens), sequence (Q05397 2-1052 limits assumed): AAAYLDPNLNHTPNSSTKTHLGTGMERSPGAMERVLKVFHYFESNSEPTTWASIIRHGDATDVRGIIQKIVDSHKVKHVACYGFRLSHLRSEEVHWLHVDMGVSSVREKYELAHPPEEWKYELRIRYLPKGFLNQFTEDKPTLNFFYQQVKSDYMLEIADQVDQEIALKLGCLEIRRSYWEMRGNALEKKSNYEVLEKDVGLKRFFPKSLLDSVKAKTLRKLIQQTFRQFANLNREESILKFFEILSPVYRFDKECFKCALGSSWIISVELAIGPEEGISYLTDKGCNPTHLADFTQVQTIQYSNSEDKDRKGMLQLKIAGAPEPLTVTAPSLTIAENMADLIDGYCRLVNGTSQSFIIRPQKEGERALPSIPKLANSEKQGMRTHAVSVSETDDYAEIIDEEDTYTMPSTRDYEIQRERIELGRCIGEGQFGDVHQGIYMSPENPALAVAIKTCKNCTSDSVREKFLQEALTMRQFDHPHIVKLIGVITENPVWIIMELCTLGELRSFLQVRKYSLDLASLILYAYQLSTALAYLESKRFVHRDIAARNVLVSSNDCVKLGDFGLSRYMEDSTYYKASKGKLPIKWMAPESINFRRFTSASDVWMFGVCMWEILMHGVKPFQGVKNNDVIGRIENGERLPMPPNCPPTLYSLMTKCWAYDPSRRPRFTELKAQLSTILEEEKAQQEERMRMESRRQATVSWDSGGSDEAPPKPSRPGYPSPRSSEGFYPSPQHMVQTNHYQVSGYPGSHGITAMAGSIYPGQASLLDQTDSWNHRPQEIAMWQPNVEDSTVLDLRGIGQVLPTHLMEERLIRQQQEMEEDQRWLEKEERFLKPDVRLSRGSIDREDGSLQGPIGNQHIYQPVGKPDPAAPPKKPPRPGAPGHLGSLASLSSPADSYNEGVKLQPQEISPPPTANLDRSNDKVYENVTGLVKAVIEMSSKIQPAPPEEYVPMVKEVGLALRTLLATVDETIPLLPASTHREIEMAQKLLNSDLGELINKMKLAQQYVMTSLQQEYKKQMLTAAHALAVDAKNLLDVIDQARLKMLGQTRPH

For the molecule `COc1cc2ncnc(Nc3ccc(Oc4ccccc4)cc3)c2cc1OC`, the residual activity in [1] is 107%; in test [2], 115%; in test [3], 109%; in test [4], 120% (inactive); in test [5], 93%; in test [6], 106%. Also, the residual activity in test [7] is 138%; in test [8], -3%; in test [9], -5%; in [10], 72%.

Values taken from ChEMBL document CHEMBL2218924, “A broad activity screen in support of a chemogenomic map for kinase signalling research and drug discovery” (Biochem J, 2013).
